Measured values published in PubChem BioAssay AID588342 (National Center for Advancing Translational Sciences (NCATS), 2011).
About 25,000 (6.9%) of roughly 360,000 compounds were called active. Not shown: some 9% with an inconclusive outcome. Calls come from the whole dose curve; as a rule, active = well fitted inhibition curve with a large enough effect; inconclusive = small, poorly fitted or top-dose-only effect; inactive = flat fitted curve, though single readings scatter. Shown is part of a subset that was picked to be rich in actives. Entries that show only a call come without a potency.

Target: Luciferin 4-monooxygenase (Photinus pyralis) (UniProt P08659)
Test: qHTS profiling assay for firefly luciferase inhibitor/activator using purifed enzyme and Km concentrations of substrates (counterscreen for miR-21 project); note: nearly all actives have a fitted effect of over 55% in size
Conditions: purified FLuc, luminescence inhibition; series mostly up to 57.5 µM
Outline: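 Purified P. pyralis luciferase (10nM final) with 10uM D-luciferin and 10uM ATP (Km levels) in 50mM Tris acetate pH 7.5, 10mM Mg acetate, 0.01% Tween-20, 0.05% BSA; qHTS 6-point titration, ~60 µM downward; luminescence read.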
Potency is the fitted concentration of half-maximal effect.

Luciferin 4-monooxygenase (Photinus pyralis), sequence (P08659 whole entry, looked up): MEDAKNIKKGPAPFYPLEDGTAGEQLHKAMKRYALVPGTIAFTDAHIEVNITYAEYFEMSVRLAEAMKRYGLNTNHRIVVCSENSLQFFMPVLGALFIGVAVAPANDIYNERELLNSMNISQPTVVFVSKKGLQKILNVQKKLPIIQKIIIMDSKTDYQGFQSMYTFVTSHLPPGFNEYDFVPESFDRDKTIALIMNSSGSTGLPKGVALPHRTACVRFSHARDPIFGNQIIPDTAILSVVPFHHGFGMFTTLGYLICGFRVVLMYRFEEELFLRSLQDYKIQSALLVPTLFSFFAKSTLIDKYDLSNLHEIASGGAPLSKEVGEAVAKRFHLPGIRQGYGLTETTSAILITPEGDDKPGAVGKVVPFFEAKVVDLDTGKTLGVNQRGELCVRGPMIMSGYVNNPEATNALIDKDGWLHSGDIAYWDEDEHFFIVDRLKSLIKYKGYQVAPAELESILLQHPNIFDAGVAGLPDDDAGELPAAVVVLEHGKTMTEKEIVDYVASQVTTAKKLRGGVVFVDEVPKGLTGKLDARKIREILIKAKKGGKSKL

Compound | Potency
Cc1ccc(CNC(=O)CC(NC(=O)c2ccccc2)c2ccccc2)cc1 (stereo not drawn) | inactive
COc1ccc(-n2cnc3cc(C(=O)NC4CCCC4)ccc32)cc1 | inactive
CC1CCCCN1Cc1c(O)ccc2c(=O)c(-c3cccc(Cl)c3)c(C(F)(F)F)oc12 (stereo not drawn) | inactive
Cc1ccc(CNC(=O)CCc2c(C)nc3nc(CNC(=O)OC(C)(C)C)nn3c2C)cc1 | inactive
CCC(=O)N1CCc2cc(S(=O)(=O)NCCC(=O)Nc3cccc(C)c3C)ccc21 | inactive
COc1ccc(S(=O)(=O)N2CCCCC2)cc1C(=O)NC1CCS(=O)(=O)C1 (stereo not drawn) | inactive
CN(C)S(=O)(=O)c1cccc(C(=O)OCC(=O)N2CCCC2=O)c1 | inactive
Cc1ccc2c(=O)c(C(=O)c3ccc(Cl)cc3)cn(CC(=O)NC3CCCCC3)c2n1 | inactive
O=C(CCc1ccccc1F)N1CCN(c2ccccc2)CC1 | inactive
CCOc1ccc(S(=O)(=O)c2cn(Cc3ccccc3)c3ccc(OCC)cc3c2=O)cc1 | inactive
CCOc1ncccc1C(=O)OCC(=O)N1c2ccccc2CC1C (stereo not drawn) | inactive
CCOc1ccc(NC(=O)c2cc(S(=O)(=O)N3CCCC3)c[nH]2)cc1 | inactive
COc1ccc(OC)c(NC(=O)c2sc3nc(C)cc(C)c3c2N)c1 | inactive
O=C(c1cnn(-c2ccc(Cl)cc2)c1)c1ccccc1O | 2.13 µM (active)
Cn1c(=O)[nH]c(=O)c2c1nc(CN1CCN(c3ccccc3F)CC1)n2CCc1ccccc1 | inactive
CCOc1ccc(CNC(=O)c2ccc3nc(CC)c(CC)nc3c2)cc1OC | inactive
Cc1ccc(C(=O)Nc2ccn(C)n2)cc1 | inactive
Cc1cc(Nc2ccccc2)n(C(=O)c2ccc(N)cc2)n1 | 9.53 µM (active)
CCCCC(CC)CNC(=O)C1CCN(S(=O)(=O)c2cccc3nsnc23)CC1 (stereo not drawn) | inactive
COc1ccccc1NC(=O)c1cc(C2CC2)nc2c1c(C)nn2-c1ccc(C)cc1 | inactive
CCN(CC)c1ccc(NC(=O)Cn2nc3c(cc2=O)CCCC3)c(C)c1 | inactive
Cc1nn(-c2ccccc2)c(C)c1/C=N/NC(=O)CSc1nc2ccccc2c(=O)n1-c1ccccc1 | inactive
O=C(O)c1ccccc1CSc1nc2ccccc2s1 | 19 µM (active)
Cc1cc(C)cc(NC(=O)NC2CCCCCCC2)c1 | 10.7 µM (active)
O=C(CCc1nnc2ccc(NCc3ccco3)nn12)Nc1cc(F)ccc1F | inactive
COc1cc(C(C)=O)ccc1OC(C)C(=O)Nc1ccc(S(=O)(=O)N2CCCC2)cc1 (stereo not drawn) | inactive

Compound | Potency
O=C(CSc1nc(=O)[nH]c2c1CCCC2)Nc1cc(C(F)(F)F)ccc1Cl | inactive
COc1ccc(/C(C)=N/Nc2cc(C(F)(F)F)ccc2Cl)c(OC)c1 | inactive
Cc1cc(C)c(C#N)c(SCc2ccccc2C(=O)O)n1 | inactive
Cc1ccc(CCNC(=O)c2ccc3c(c2)N(Cc2cc(C)ccc2C)C(=O)c2ccccc2S3=O)cc1 (stereo not drawn) | inactive
CCCOC(=O)C1=C(C)NC2=C(C(=O)C(C(=O)OC)C(C)C2)C1c1ccc(N(C)C)cc1 (stereo not drawn) | inactive
C=CCn1c(C)cc(C2=NNC(=NCC)SC2)c1C | 0.151 µM (active)
Cc1sc2ncnc(N3CCC(C(=O)Nc4nc5ccc(Cl)cc5s4)CC3)c2c1C | 15.1 µM (active)
CCS(=O)(=O)N1CCc2cc(C(=O)NCc3ccc(OC)cc3)ccc21 | inactive
CC(=O)N1CCN(CC(=O)Nc2ccc(C)c(F)c2)CC1 | inactive
CCC1CCCCN1Cc1c(O)ccc2c(=O)c(Oc3ccccc3Cl)c(C(F)(F)F)oc12 (stereo not drawn) | inactive
O=C(Nc1ccccc1)c1ccc(NC(=O)c2cccs2)cc1 | inactive
Cc1ccc(/C=N/NC(=O)c2cc3ccccc3cc2O)o1 | 9.53 µM (active)
CCc1ccccc1NC(=O)N1CCC2(CC1)Oc1ccccc1C(=O)N2Cc1ccccc1F | inactive
CC(C)C(=O)Nc1ccc2c(c1)oc1ccccc12 | 2.69 µM (active)
COc1ccc(NC(=O)c2sc(N)nc2-c2ccccc2)cc1 | inactive
Cc1cc(NC(=O)CSc2ncc(C(=O)Nc3ccc(Cl)cc3)c(=O)n2C)no1 | inactive
COc1ccc2oc(N)c(C=O)c(=O)c2c1 | inactive
N#C/C=C1\Sc2ccccc2C(=O)N1CC(=O)N1CCN(S(=O)(=O)c2ccccc2)CC1 | 9.53 µM (active)
CCOC(=O)/C(C#N)=C/c1ccc(N2CCCCC2)cc1 | 2.69 µM (active)
CCOC(=O)c1c(NC(=O)c2cc(-c3ccc(Cl)cc3)on2)sc2c1CCCC2 | inactive
Cc1ccc(-c2nn(-c3ccccc3)cc2C(=O)NCCCN2CCCC2=O)cc1 | 21.3 µM (active)
Cc1nn(C)cc1/C=N/NC(=O)c1sc2ccccc2c1Cl | 26.9 µM (active)
CN(C(=O)c1ccccn1)c1nnc(-c2ccccn2)s1 | 3.38 µM (active)
Cc1ccc(Nc2nc(-c3ccc(O)cc3O)cs2)nc1 | 2.39 µM (active)
CSc1cccc(NC(=O)CN2C(=O)CCc3cc(S(=O)(=O)N4CCCCC4)ccc32)c1 | inactive
Cc1cnc(NC(=O)c2ccccn2)s1 | 2.69 µM (active)

Compound | Potency
CCOC(=O)c1c(S(=O)(=O)N2CCCC(C(=O)NCc3ccc(F)cc3)C2)c(C)n(CC)c1C (stereo not drawn) | inactive
COc1ccc(CCC(=O)NCc2ccc3c(c2)CCN3C(=O)c2ccc(F)cc2)cc1 | inactive
O=C(CCS(=O)(=O)c1ccc2c(c1)NC(=O)CO2)Nc1cccc(C(F)(F)F)c1 | inactive
COc1cccc(-c2nnc3n(CCc4ccccc4)c(=O)c4ccccc4n23)c1O | inactive
CC(=O)Nc1ccc(C(=O)/C=C/c2ccc[nH]2)cc1 | 8.49 µM (active)
Cc1ccc(S(=O)(=O)N(CC(=O)Nc2ccc(Cl)cc2Cl)c2ccccc2C)cc1 | inactive
CCN1CCN(CCCNC(=O)c2ccc3c(c2)sc2nc(-c4ccc(OC)cc4)cn23)CC1 | inactive
Cc1ccc(C)c(C(=O)COC(=O)Cn2[nH]c(=O)c3ccccc3c2=O)c1 | inactive
O=C(N/N=C/c1cccc(OCc2ccccc2)c1)c1ccc(Br)o1 | 21.3 µM (active)
CCOC(=O)CNC(=O)CSc1nc2cccnc2n1CC | inactive
COc1ccc(S(=O)(=O)NCC(c2ccc(N(C)C)cc2)N2CCCC2)cc1 (stereo not drawn) | inactive
COc1ccc(CC(=O)Nc2ccc3c(c2)CCC3)cc1S(=O)(=O)N1CCOCC1 | inactive
Cc1cccc(NC(=O)CN2CCN(C(=O)C3CCN(C(=O)/C=C/c4ccccc4)CC3)CC2)c1C | inactive
C/C(=N\NC(=O)COc1c(C)cccc1C)c1cccs1 | inactive
COc1ccc(CCC(C)N2CCc3ccccc3C2)cc1 (stereo not drawn) | inactive
COc1ccccc1-c1nc(C(F)(F)F)c(OC)o1 | inactive
NS(=O)(=O)c1cc(C(=O)NCCOc2ccccc2)c(Cl)cc1Cl | inactive
CC(=O)Nc1ccccc1Sc1ccc2c3c(cccc13)C(=O)N(c1ccc(C)cc1)C2=O | inactive
CCOC(=O)c1c(NC(=O)Cc2coc3ccc(CC)cc23)sc2c1CCC2 | inactive
Cc1ccccc1C(=O)N1CCN(c2ccc(NC(=O)c3cccs3)cc2)CC1 | inactive
O=C(NNC(=S)NC1CC2CCC1C2)c1ccc(Cl)cc1 (stereo not drawn) | inactive
COc1cccc(/C(C)=N/Nc2ncc(Cl)cc2Cl)c1 | 19 µM (active)
COc1ccccc1C(=O)Nc1ccc(C)c(S(=O)(=O)N2CCCCC2)c1 | inactive
CC(NC(=O)c1cc2c(=O)n3ccccc3nc2n(C(C)C)c1=N)c1ccccc1 (stereo not drawn) | inactive
COc1ccc(CCNC(=O)c2ccc(-n3c(C)cc4c3CCCC4)cc2)cc1OC | inactive
COc1ccc(C2CC(c3ccc(C)cc3)Nc3ncnn32)cc1 (stereo not drawn) | inactive

Compound | Potency
Cc1ccc(S(=O)(=O)N2CCN(C(=O)c3ccccc3-c3nc4ccccc4s3)CC2)c(C)c1 | inactive
CCc1cc2c(=O)c(-c3ccc(F)cc3)c(C(F)(F)F)oc2cc1OCC(=O)O | inactive
c1csc(-c2nc(-c3ccncc3)no2)c1 | 13.5 µM (active)
O=C(Nc1ccc2oc(-c3ccccc3F)nc2c1)c1ccco1 | 6.01 µM (active)
COc1ccccc1CC(=O)Nc1ccc(F)cc1F | inactive
O=C(NNC(=O)C(O)c1ccccc1)NC1CCCCC1 (stereo not drawn) | inactive
Cc1cc(C)c(NC(=O)CCc2c(C)nc3c(c(C)nn3C(C)(C)C)c2C)c(C)c1 | inactive
O=[N+]([O-])c1ccc(N=Cc2c(O)ccc3ccccc23)cc1 | inactive
Cc1ccc(NC(=O)CN(C)C(=O)Cn2nnc(-c3ccccc3)n2)cc1 | inactive
CC(C)C(NS(=O)(=O)c1cccs1)C(=O)Nc1nc(C(C)(C)C)cs1 (stereo not drawn) | inactive
CN(c1ccc2nc3ccccc3c(=O)n2n1)C1CCCCC1 | 0.169 µM (active)
Oc1ccc2ccccc2c1N=Nc1nccs1 | 19 µM (active)
CCCCOC(=O)/C(C#N)=C/c1ccc(-c2cccc(C(F)(F)F)c2)o1 | inactive
COC(=O)c1cnc(N2CCN(c3ccccc3OC)CC2)c2ccccc12 | inactive
COc1ccc(-c2nc3ccccc3c(=O)n2CCc2ccc(O)cc2)cc1 | 21.3 µM (active)
Cc1ccc(N2CC(C(=O)Nc3cc(Cl)ccc3-n3cncn3)CC2=O)cc1 (stereo not drawn) | inactive
Cc1cc(OC(C)C(=O)Nc2ccc(S(=O)(=O)Nc3onc(C)c3C)cc2)cc(C)c1Cl (stereo not drawn) | inactive
Cc1ccc(C)c(N2CCN(C(=O)Cc3c(C(=O)O)c(C)cn3C)CC2)c1 | inactive
CCCN1CCc2nc(N3CCN(C)CC3)ncc2C1 | inactive
COc1cc(C(C)=O)ccc1OC(=O)CN1C(=O)c2ccccc2C1=O | inactive
COc1ccc(N2CCN(C3=NS(=O)(=O)C(c4cccc(Br)c4)=C3C)CC2)cc1 | inactive
CN(C(=O)C1CCOC1)c1nnc(-c2cccnc2)s1 (stereo not drawn) | inactive
COc1cc(OC)cc(-c2c(-c3cccs3)c3cc(-c4ccc(OC)nc4)ccc3n2C)c1 | inactive
CCNC(=O)CCc1nc(-c2ccc(C(C)(C)C)cc2)no1 | 4.78 µM (active)
CCN1CCN(Cc2c(O)ccc3oc(C)c(C(=O)Nc4ccc(C)cc4C)c23)CC1 | inactive
